PAFAH1B3 FP inh: inhibitors of human PAFAH1B3 | recombinant PAFAH1B3, FP-rhodamine probe, fluorescence polarization | inhibition, % at 3.39 µM | 340,000 tested, 0.28% active | AID 492972;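 active = inhibition above the screen-wide average of all tested compounds plus 3 SD, cut at about 25% in these data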;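 note: 0% = enzyme with DMSO only and 100% = wells lacking PAFAH1B3 protein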
Target sequence (Q15102 whole entry, looked up): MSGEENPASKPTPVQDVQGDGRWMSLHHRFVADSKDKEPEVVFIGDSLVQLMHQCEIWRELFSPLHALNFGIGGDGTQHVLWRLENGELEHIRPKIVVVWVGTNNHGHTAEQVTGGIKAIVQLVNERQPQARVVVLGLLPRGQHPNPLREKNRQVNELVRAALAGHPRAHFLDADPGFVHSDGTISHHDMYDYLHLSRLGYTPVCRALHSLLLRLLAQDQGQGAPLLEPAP
pPAFAH FP inh: inhibitors of human plasma PAF acetylhydrolase (pPAFAH); recombinant pPAFAH, FP-rhodamine probe fluorescence polarization; inhibition, % at 3.39 µM; 330,000 tested, 1.5% active; AID 463082;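 active = inhibition above the mean inhibition across the screen plus 3 SD, cut at about 25% in these data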;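 note: inhibitors block binding of the rhodamine activity-based probe so polarization drops; 0% = enzyme with DMSO and 100% = wells lacking pPAFAH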
ZTA DNA inh: counter-screen for EBNA-1 inhibitors: inhibitors of Epstein-Barr virus ZTA; ZTA-DNA binding, fluorescence polarization; 320,000 tested, 0.15% active; inhibition, % at 11 µM; in the data active = inhibition above about 33%
EBNA-1 inhibitor: blocks EBNA-1 binding to DNA; EBNA-1 DNA binding, fluorescence polarization; inhibition, % at 14.8 µM; 300,000 tested, 0.34% active; AID 1950; in the data active = inhibition above about 28%
PAFAH1B2 inh: inhibitors of human PAFAH1B2 | inhibition, % at 3.39 µM | AID 492953 | recombinant PAFAH1B2, FP-rhodamine activity probe, fluorescence polarization | 340,000 tested, 1.2% active | P68402;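 active = inhibition above the mean of all tested compounds plus 3 SD, cut at about 24% in these data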;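 note: 0% = enzyme with DMSO and 100% = wells lacking PAFAH1B2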
Target sequence (P68402 whole entry, looked up): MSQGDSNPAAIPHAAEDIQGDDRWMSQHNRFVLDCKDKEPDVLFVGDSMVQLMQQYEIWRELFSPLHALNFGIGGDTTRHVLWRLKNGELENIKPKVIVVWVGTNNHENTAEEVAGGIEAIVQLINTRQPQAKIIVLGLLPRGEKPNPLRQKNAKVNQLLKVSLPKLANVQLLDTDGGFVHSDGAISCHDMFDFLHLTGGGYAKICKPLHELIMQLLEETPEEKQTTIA
PAFAH2 inh: inhibitors of human PAFAH2; Q99487; recombinant PAFAH2, FP-rhodamine activity probe, fluorescence polarization; inhibition, % at 3.39 µM; 340,000 tested, 0.99% active; AID 492956;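 active = inhibition above the mean over all tested compounds plus 3 SD, cut at about 30% in these data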;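 note: inhibitors block probe labeling of enzyme so polarization drops; 0% = enzyme with DMSO and 100% = wells lacking PAFAH2 protein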
pPAFAH FP conf: confirmation of human plasma PAF acetylhydrolase (pPAFAH) inhibitors. 2,300 tested, 72% active. inhibition, % at 3.39 µM. shares compounds with pPAFAH FP inh. AID 463230. recombinant pPAFAH, FP-Rh probe fluorescence polarization;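 active = mean inhibition of the triplicate above the hit cutoff set for the earlier primary screen, cut at about 25% in these data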;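 note: 0% = enzyme with DMSO and 100% = wells lacking pPAFAH enzyme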
The depositor's hits bear a star; x = no result shown. Shown are actives, neighbours in structure and some others; about 2.9% of the full set was active somewhere.

SMILES	PAFAH1B3 FP inh	pPAFAH FP inh	ZTA DNA inh	EBNA-1 inhibitor	PAFAH1B2 inh	PAFAH2 inh	pPAFAH FP conf
O=C(NCC(=O)N(c1cccnc1)C(C(=O)NC1CCCC1)c1ccccc1F)c1ccco1 (centres undefined)	9.5	1.1	6.5	-21.0	-0.7	-3.5	x
CC1Cc2ccccc2N1C(=O)COC(=O)CCc1nc2ccccc2c(=O)[nH]1 (centres undefined)	1.1	2.0	-3.7	-2.4	0.9	2.3	x
Cc1cccc(SCc2noc(C(=O)NCC3CCCO3)c2C(=O)O)c1 (centres undefined)	9.0	5.4	3.5	2.5	-0.4	11.3	x
Oc1ccccc1N1CCN(CC(O)COCc2ccccc2Cl)CC1 (centres undefined)	-7.3	0.2	-5.2	-3.5	3.2	-8.2	x
Cc1ccc(C)c(Cn2nnc3c(=O)[nH]c(C4CCN(S(=O)(=O)c5ccc(S(=O)(=O)NC6CC6)cc5)CC4)nc32)c1	-13.2	41.8*	12.5	-2.4	-6.4	-28.5	46.5*
CC(C)=CCc1c(O)cc2oc3c(CC=C(C)C)c(O)c(O)c(CC=C(C)C)c3c(=O)c2c1O	29.9*	59.4*	-14.2	-3.6	11.4	-15.5	56.4*
COCC1CCN(C(=O)CC2C(=O)NCCN2Cc2cccc(Oc3ccccc3)c2)CC1 (centres undefined)	5.0	-0.3	4.0	-10.3	4.6	5.0	x
Cc1ccc(S(=O)(=O)Nc2cccc(Cl)c2)cc1NC(=O)c1cccnc1	1.4	11.1	-0.9	3.2	1.8	1.9	x
CCc1nc(CN2CCN(c3cc(C(F)(F)F)ccn3)CC2)c(C)[nH]1	x	3.8	15.6	-0.4	x	x	x
CCOc1ccc2[nH]c3c(N4CCN(c5ccccn5)CC4)ncnc3c2c1	3.2	44.4*	-3.2	-0.4	9.2	12.8	12.9
COc1ccc(CC(=O)Nc2cccc(/C(C)=N/NC(=O)c3cccc([N+](=O)[O-])c3)c2)cc1	-0.3	79.6*	10.7	4.2	3.2	-2.4	5.4
O=C(Cn1c(=O)n(Cc2ccco2)c(=O)c2c3c(sc21)CCCCC3)c1ccccc1	0.9	36.6*	1.1	25.1	-0.6	18.2	10.7
CCOC(=O)c1sc(N/N=C/c2cc(Br)c(O)c(OC)c2)nc1C	12.8	35.4*	-30.2	-1.7	0.3	11.8	26.1*
CC1Oc2cc3oc4c(O)c(O)ccc4c(=O)c3c(O)c2C1(C)C (centres undefined)	7.5	74.6*	7.2	-1.6	10.9	31.8*	82.6*
COc1ccc(CNC(=O)COC(=O)CC2CCCC2)cc1	5.1	4.1	-5.3	-3.2	0.2	-4.0	x
CCOC(=O)c1c(Cc2ccccc2)c[nH]c1C	6.3	7.3	15.1	11.3	14.8	4.5	x
O=C(/C=C/c1ccc(O)c(O)c1)c1ccc(S(=O)(=O)N2CCCCCC2)cc1	15.9	50.2*	10.7	3.4	1.1	7.7	88.7*
O=C(CCSc1ccccn1)c1ccccc1	3.1	-4.3	-31.4	-9.1	3.2	3.7	x
CC(C)(C)c1cc(C(=O)N/N=C/c2ccc(-c3ccccc3[N+](=O)[O-])o2)n[nH]1	5.5	58.1*	5.7	4.8	5.3	9.0	9.1
CCCCNC(=O)c1sc(=S)n2c1[nH]c(=O)c1ccccc12	30.9*	34.9*	-0.3	-10.2	26.1*	38.0*	63.1*
O=C(CSc1ccc(-c2ccco2)nn1)c1cccc([N+](=O)[O-])c1	2.5	37.6*	-8.8	10.3	3.4	9.2	9.7
CN(CC(=O)Nc1ccc(Cl)cc1)C(=O)c1ccc(-n2cncn2)c([N+](=O)[O-])c1	-6.6	71.2*	13.9	7.7	4.1	2.7	0.1
CC(=O)Nc1ccc(C=NNc2ccc(S(=O)(=O)Nc3ccccc3C(=O)O)cc2[N+](=O)[O-])cc1	26.7*	64.0*	x	x	25.7*	29.4	66.5*
O=C(N/N=C/c1ccc(O)c(O)c1)c1ccc(CSc2cccc3cccnc23)cc1	17.3	69.5*	-8.1	10.2	9.8	24.0	86.4*
CSc1ccc(CN2CCC(n3nccc3NC(=O)c3ccccc3C)CC2)cc1	6.5	4.3	-15.4	-6.7	2.7	6.7	x
SMILES	PAFAH1B3 FP inh	pPAFAH FP inh	ZTA DNA inh	EBNA-1 inhibitor	PAFAH1B2 inh	PAFAH2 inh	pPAFAH FP conf
O=C(Nc1ccc(OCc2ccccc2)cc1)Nc1ccccc1C(=O)NCCCN1CCOCC1	0.0	0.7	5.4	-14.2	1.5	3.4	x
O=C(COC(=O)CNC(=O)c1ccc(Br)o1)Nc1ccccc1OC(F)F	4.2	1.6	3.2	-5.8	1.0	7.5	x
CCOC(=O)c1ccc(N2C(=O)[C@@H](c3ccccc3)[C@H]2c2ccccc2)cc1	-11.2	3.8	-14.2	x	13.9	-2.7	x
O=[N+]([O-])c1ccc(Cl)c2c1C1C=CCC1C(c1ccccn1)N2 (centres undefined)	24.9	37.3*	-0.5	12.6	8.8	27.3	7.1
O=C1S/C(=C\C=C\c2ccco2)C(=O)N1c1ccc(O)cc1	-0.3	36.6*	19.2	9.9	0.2	-3.7	6.3
O=C(Nc1ccc2oc(-c3ccccc3)nc2c1)c1ccc2c(c1)OCCO2	-4.7	9.7	-8.3	7.3	-3.3	-21.2	x
O=C1NC(=Nc2ccccc2)S/C1=C\C=C\c1ccco1	13.4	60.4*	19.6	15.4	3.3	29.6	38.4*
O=C(C=Cc1ccco1)c1cc(Cl)ccc1O	5.0	x	x	x	3.1	6.5	x
O=c1[nH]c2ccccc2[n+]([O-])c1-c1ccccc1	4.3	-5.0	-1.2	-3.1	-0.4	2.1	x
CCCc1ccc2oc(C(=O)N3CCC(O)CC3)c(C)c2c1	3.1	39.5*	-5.5	-6.8	-1.6	-2.6	23.3
CCOCCn1c(=O)c2c(nc3n2CCCN3Cc2ccccc2)n(C)c1=O	1.1	41.5*	-4.1	6.6	2.1	0.8	2.7
Cc1ccc(C)c(N2CC(C(=O)Nc3cc(C)on3)CC2=O)c1 (centres undefined)	8.1	-2.6	3.7	1.8	6.5	17.1	x
O=C(N/N=C1/CC2CCC1C2)c1cc2ccccc2cc1O (centres undefined)	-2.3	45.8*	6.2	1.2	0.4	2.9	4.3
CN(C)c1ccc(N2C(=O)CSC2=S)cc1	-9.6	36.8*	-5.0	6.0	-3.2	-9.0	-0.2
CN(CCO)c1ccc(C=NNc2ccc([N+](=O)[O-])cc2S(=O)(=O)Nc2ccccc2C(=O)O)cc1	x	48.8*	x	x	x	x	55.2*
C/C(N)=C(/C#N)C(=O)COC(=O)c1cc(C)n(-c2ccc(F)cc2)c1C	7.2	36.4*	0.5	-24.5	5.4	7.1	28.1*
OCC1OCOC2C(CO)OCOC12 (centres undefined)	15.0	x	x	x	-1.6	-5.3	x
CCc1ccc(NC(=O)COC(=O)/C=C/c2c(C)nn(C3CCS(=O)(=O)C3)c2Cl)cc1 (centres undefined)	5.4	7.0	12.1	1.9	-2.9	-2.7	x
CCOC(=O)Cn1cnc2c(cnn2-c2ccc(OC)cc2)c1=O	14.6	1.6	-1.7	4.5	1.9	-2.3	x
CCOP(=O)(OCC)c1nc(-c2cccc3ccccc23)oc1NCCc1ccc(OC)cc1	7.3	38.0*	8.4	3.5	-1.1	5.7	44.3*
